Assay results from PubChem BioAssay AID488857 (Sanford-Burnham Center for Chemical Genomics, 2010).
About 560 (40%) of roughly 1,400 compounds were called active. So high a share suggests a set chosen from earlier hits. The list shows a part of the results. Values without a mark were called inactive.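 How the source made its calls: active means mean inhibition over duplicate tests at 10 µM above 50%; inactive means the rest.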

test: ASC/caspase-1 reporter retest in S. cerevisiae at one dose, specificity check for NALP1 project (AID 488857); settings: S. cerevisiae ASC/Caspase-1, beta-galactosidase luminescence, 24 h; at 10 µM; stronger effect = higher value

Compound	inhibition
CCOC(=O)Nc1ccc2c(C)cc(=O)oc2c1	58.4% (active)
Cc1c([N+](=O)[O-])c(C(=O)Nc2ccc3c(c2)OCCO3)nn1C	24.6%
O=C(NCc1ccco1)c1cnn2c1NC(c1ccc(Br)cc1)CC2C(F)(F)F (stereo unspecified)	63.1% (active)
C=CCOc1ccc2ccccc2c1/C=N/O	64.3% (active)
C1CCC(C(CC2CCCCN2)C2CCCCC2)CC1 (stereo unspecified)	39.9%
Oc1ccccc1C1N=C(c2ccccc2)NC(c2ccccc2)=N1	28.9%
Cc1noc(C)c1S(=O)(=O)N1CCC(C(=O)N2CCC(N3CCCCC3)CC2)CC1	23.3%
Cc1ccc(S(=O)(=O)c2nc(C)oc2NCc2ccccc2)cc1	34.9%
Cn1ncc(S(=O)(=O)Cc2ccccc2)c(Cl)c1=O	39.1%
O=[N+]([O-])c1ccc(N2CCN(c3ccc(Cl)nn3)CC2)c(Cl)c1	47.7%
CC(=O)c1c(C)oc2c1C(=O)c1ccccc1C2=O	74.2% (active)
CC1CCN(c2ccccc2NC(=O)c2ccc(N3CCOCC3)c([N+](=O)[O-])c2)CC1	27.4%
Cn1cc(CC(=O)Nc2cccc(C#N)c2)c2ccccc21	34.1%
O=C(/C=C/c1ccc2c(c1)OCCCO2)c1ccccc1O	61.2% (active)
COc1ccccc1OCC(=O)N/N=C/C=C/c1ccc([N+](=O)[O-])o1	15.4%
CCCn1c(-c2cccnc2Cl)nc2cc(Cl)c(Cl)cc21	47.9%
Cc1cc(/C=C2/SC(=S)N(c3ccc([N+](=O)[O-])cc3)C2=O)c(C)n1-c1cccnc1	37.3%
CCSc1ncc(/C=N/Nc2ccccc2)n1C	75.3% (active)
O=c1cc(-c2ccccc2)[nH]c2nc3ccccc3n12	44.1%
O=C(Nc1ccc(Br)c(Cl)c1)C1CC1	51% (active)
CCCC(=O)c1ccc(-c2ccccc2)cc1	57.2% (active)
Cc1cccc(C(=O)NCc2ccc(S(N)(=O)=O)cc2)c1[N+](=O)[O-]	30.2%
COc1ccc(OC)c(N/C(=N/C(=S)Nc2ccccc2)Nc2nc(C)cc(C)n2)c1	34.1%
Cc1ccc2occ(C(=O)c3ccco3)c(=O)c2c1	84% (active)
O=C(COc1ccc(Cl)cc1)Nc1ccc2c(c1)CCC2	71.5% (active)
COc1ccccc1OCC(=O)NCCSCc1ccccc1Cl	65.5% (active)
